Calls of active or inactive are those of the source. Unless noted, the rule behind the calls is not given here.
Key:
[1] = HepG2 liver cancer cell viability effects, profiling panel, resazurin fluorescence, 24 h, PK04 Diversity Set (AID 1172); conditions: higher = more signal
[2] = basal S. cerevisiae growth modulation, no modifier, primary screen, OD600, strain BY4716, 24 h, basal condition (AID 1173); conditions: OD600, 24 h, higher = more signal, called active from +8 up or from −8 down
[3] = MM1S myeloma cell viability, profiling panel, resazurin fluorescence, basal, 24 h, PK04 Diversity Set (AID 1174); conditions: higher = more signal, called active from +8 up or from −8 down;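 note: MM1S multiple myeloma cell line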
[4] = target: Dihydroorotate dehydrogenase (quinone), mitochondrial (Plasmodium falciparum (isolate 3D7)) (UniProt Q08210); assay: PfDHODH enzyme inhibitors, primary screen, biochemical, C-terminal His tag, absorbance 600 nm (AID 1175); conditions: DCIP absorbance 600 nm, higher = more signal, called active from +8 up or from −8 down;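 note: recombinant parasite enzyme with a five histidine tag at its C terminus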
[5] = P. aeruginosa biofilm formation inhibitors, primary screen, strain PAO1, LB-PBS medium, absorbance 600 nm (AID 1176); conditions: P. aeruginosa PAO1 growth/biofilm, A600, 12 h; higher = more signal
[6] = S. cerevisiae RM11-1a growth modifiers, primary screen, strain RM11-1a, OD600, basal, 24 h (AID 1177); conditions: OD600, 24 h, higher = more signal, called active from +8 up or from −8 down;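 note: cultures grown under basal conditions with no added stressor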
[7] = E. coli acrAB mutant growth effects, primary screen, E. coli filamentation inducers, strain DRC39, OD650, 24 h (AID 1178); conditions: higher = more signal, called active from +8 up or from −8 down;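 note: growth measured as culture turbidity by optical density at 650 nm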
[8] = E. coli acrAB mutant growth effects, primary screen, E. coli filamentation inducers, strain DRC39, OD650, 48 h (AID 1179);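 note: screen aims at cell division blockers that make cells filament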; conditions: E. coli DRC39 delta-acrAB growth, higher = more signal, called active from +8 up or from −8 down
[9] = RPMI8226 myeloma cell viability, profiling panel, resazurin fluorescence, basal, 24 h, PK04 Diversity Set (AID 1180); conditions: higher = more signal;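 note: RPMI8826 multiple myeloma cell line at 5000 cells per well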
[10] = target: E3 ubiquitin-protein ligase XIAP (Homo sapiens) (UniProt P98170); assay: XIAP binders, primary screen, biophysical, small-molecule microarray, fluorescence 635 nm (AID 1181); conditions: small-molecule microarray binding, higher = more signal;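 note: score merges 667 nm emission and signal to noise over triplicate slides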
[11] = tested on: XIP peptide (Xip251-270) binding; assay: small-molecule binders of XIP peptide, primary screen, biochemical, small-molecule microarray, fluorescence 635/667 nm, 0.1 µg/mL protein (AID 1182); conditions: fluorescent protein binding, 635 nm, higher = more signal, called active from +8 up or from −8 down
XIP peptide (Xip251-270) = assay: small-molecule binders of XIP peptide, primary screen, biochemical, small-molecule microarray, fluorescence 635/667 nm, 0.5 µg/mL protein (AID 1183); conditions: small-molecule microarray binding, fluorescence 635 nm; higher = more signal
[12] = Plasmodium falciparum growth inhibition, primary screen, strain 3D7, DAPI fluorescence, 100 nL (AID 1184);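 note: parasites grown inside human red blood cells in medium with human serum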; conditions: P. falciparum 3D7 growth, 3 d, higher = more signal
[13] = target: Homeobox protein Hox-A13 (Mus musculus) (UniProt Q62424); assay: inhibitors of HoxA13-DNA binding, primary screen, biochemical, fluorescence polarization, labeled oligonucleotide (AID 1185); conditions: 15 min, higher = more signal, called active from +8 up or from −8 down
[14] = inhibitors of hydroxyurea-induced Chk1 phosphorylation, primary screen, imaging, HeLa, phospho-Chk1 antibody, percent positive cells (AID 1186); conditions: hydroxyurea-induced phospho-Chk1 immunofluorescence imaging, higher = more signal
[15] = inhibitors of hydroxyurea-induced Chk1 phosphorylation, primary screen, imaging, HeLa, phospho-Chk1 nuclear intensity (AID 1187); conditions: hydroxyurea-induced phospho-Chk1 immunofluorescence imaging, higher = more signal

Sequence of E3 ubiquitin-protein ligase XIAP (Homo sapiens) (P98170 whole entry, looked up): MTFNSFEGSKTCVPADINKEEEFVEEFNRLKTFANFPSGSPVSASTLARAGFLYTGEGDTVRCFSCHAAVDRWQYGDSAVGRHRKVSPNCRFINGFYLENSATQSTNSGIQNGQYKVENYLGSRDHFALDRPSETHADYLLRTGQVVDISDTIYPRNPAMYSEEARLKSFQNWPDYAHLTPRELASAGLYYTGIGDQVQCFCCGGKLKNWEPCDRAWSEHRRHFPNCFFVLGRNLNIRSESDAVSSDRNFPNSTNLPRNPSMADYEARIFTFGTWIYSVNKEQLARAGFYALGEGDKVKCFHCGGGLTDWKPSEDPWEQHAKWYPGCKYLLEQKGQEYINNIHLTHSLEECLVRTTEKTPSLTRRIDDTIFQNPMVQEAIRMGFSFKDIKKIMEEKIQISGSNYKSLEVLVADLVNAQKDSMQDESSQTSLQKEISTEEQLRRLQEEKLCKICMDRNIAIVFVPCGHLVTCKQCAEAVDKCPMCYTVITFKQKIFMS
Sequence of Dihydroorotate dehydrogenase (quinone), mitochondrial (Plasmodium falciparum (isolate 3D7)) (Q08210 whole entry, looked up): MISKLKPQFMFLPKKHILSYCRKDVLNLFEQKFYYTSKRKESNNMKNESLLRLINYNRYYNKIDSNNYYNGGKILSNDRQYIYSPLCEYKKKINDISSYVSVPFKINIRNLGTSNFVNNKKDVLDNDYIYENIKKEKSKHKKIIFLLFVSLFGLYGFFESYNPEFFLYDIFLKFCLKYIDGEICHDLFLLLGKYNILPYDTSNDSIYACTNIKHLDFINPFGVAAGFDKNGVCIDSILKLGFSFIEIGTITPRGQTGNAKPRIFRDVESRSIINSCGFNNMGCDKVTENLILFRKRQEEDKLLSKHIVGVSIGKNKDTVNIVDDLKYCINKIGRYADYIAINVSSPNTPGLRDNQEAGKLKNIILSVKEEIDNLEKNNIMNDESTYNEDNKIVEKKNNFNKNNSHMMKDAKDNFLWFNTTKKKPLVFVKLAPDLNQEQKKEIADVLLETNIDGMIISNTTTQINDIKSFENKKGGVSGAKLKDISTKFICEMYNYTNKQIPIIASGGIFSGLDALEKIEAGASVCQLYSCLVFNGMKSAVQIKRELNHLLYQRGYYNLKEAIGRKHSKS
Sequence of Homeobox protein Hox-A13 (Mus musculus) (Q62424 whole entry, looked up): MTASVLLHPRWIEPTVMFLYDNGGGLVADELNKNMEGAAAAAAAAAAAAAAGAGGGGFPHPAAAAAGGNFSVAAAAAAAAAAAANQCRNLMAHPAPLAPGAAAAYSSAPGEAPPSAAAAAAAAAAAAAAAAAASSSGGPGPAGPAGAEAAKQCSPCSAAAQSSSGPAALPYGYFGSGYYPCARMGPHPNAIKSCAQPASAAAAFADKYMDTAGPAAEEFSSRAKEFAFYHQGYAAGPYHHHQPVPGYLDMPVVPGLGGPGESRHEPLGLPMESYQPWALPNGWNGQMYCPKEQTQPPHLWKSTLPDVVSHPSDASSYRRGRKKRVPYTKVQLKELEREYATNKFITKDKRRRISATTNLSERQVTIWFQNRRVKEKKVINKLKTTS

SMILES	z-score [1]	z-score [2]	z-score [3]	composite z-score [4]	z-score [5]	z-score [6]	z-score [7]	z-score [8]	z-score [9]	composite z-score [10]	composite z-score [11]	composite z-score (XIP peptide (Xip251-270))	z-score [12]	z-score [13]	z-score [14]	z-score [15]
CN(C)C(=O)[C@]1(Cc2ccccc2CN=[N+]=[N-])N=C(c2ccc(OCCCO)cc2)O[C@@H]1c1ccccc1CN=[N+]=[N-]	-0.053	-0.868 (inactive)	-1.19 (inactive)	0.587 (inactive)	1.06 (inactive)	-0.111 (inactive)	0.187 (inactive)	-0.719 (inactive)	-1.1	0.0015	1.01 (inactive)	0.637	-2.68	-0.212 (inactive)	-0.123 (inactive)	-0.249 (inactive)
CN1C(=O)C2C=CC(C(O)Cc3ccccc3)N(Nc3ccccc3)C2C1=O (centres undefined)	-0.355	-0.836 (inactive)	-0.808 (inactive)	0.295 (inactive)	1.07 (inactive)	0.217 (inactive)	-0.553 (inactive)	-0.801 (inactive)	-0.541	-0.189	-0.0041 (inactive)	0.508	0.538	-4.51 (inactive)	-0.444 (inactive)	-0.889 (inactive)
O=C1[C@H]2C=C(Br)[C@H](C[C@@H]2c2ccccc2)[C@@]12CO2	-0.25	-7.98 (inactive)	-0.727 (inactive)	0.402 (inactive)	-0.14 (inactive)	-0.13 (inactive)	-1.29 (inactive)	-1.58 (inactive)	-0.579	-0.228	0.122 (inactive)	0.31	-0.391	-1.29 (inactive)	-0.155 (inactive)	-0.0519 (inactive)
CC(C)(C)OC(=O)CC[C@]1(C(=O)NCC(O)CO)COC(c2ccc(OCCCO)cc2)=N1 (some centres undefined)	0.245	0.525 (inactive)	0.198 (inactive)	0.563 (inactive)	0.826 (inactive)	1.51 (inactive)	0.116 (inactive)	0.0752 (inactive)	0.467	-0.181	0.273 (inactive)	0.151	-0.104	-3.95 (inactive)	0.505 (inactive)	0.437 (inactive)
C=CCNC(=O)[C@@H]1[C@H]2C(=O)O[C@H](c3ccccc3)[C@H](c3ccccc3)N2[C@H](c2ccc(OCCO)cc2)[C@@]12C(=O)Nc1ccc(C#Cc3ccc(OC)cc3)cc12	-0.662	1.84 (inactive)	-0.718 (inactive)	-4.91 (inactive)	1.81 (inactive)	2.6 (inactive)	-1.48 (inactive)	-1.2 (inactive)	-1.25	0.0181	1.37 (inactive)	0.792	-2.28	-1.61 (inactive)	0.166 (inactive)	0.143 (inactive)
C=CCOC(=O)[C@H]1[C@@H]2C(=O)O[C@@H](c3ccccc3)[C@@H](c3ccccc3)N2[C@@H](c2ccc(OCCOC(=O)[C@H]3C[C@H]4C(=O)N[C@@H](CC(C)C)C(=O)N4[C@H]3c3ccc(O)cc3)cc2)[C@]12C(=O)Nc1ccc(I)cc12	-0.598	-0.838 (inactive)	-0.491 (inactive)	-1.72 (inactive)	0.379 (inactive)	0.919 (inactive)	-0.267 (inactive)	0.276 (inactive)	-0.385	0.109	0.626 (inactive)	0.75	-0.061	6.65 (inactive)	0.293 (inactive)	0.198 (inactive)
N#Cc1ccc(NN2C(C(O)c3c(F)cccc3Cl)C=CC3C(=O)N(c4ccccc4)C(=O)C32)cc1 (centres undefined)	-1.31	0.566 (inactive)	-0.392 (inactive)	1.67 (inactive)	1.01 (inactive)	-0.0762 (inactive)	-0.731 (inactive)	-0.445 (inactive)	-0.739	0.585	0.817 (inactive)	0.748	-0.677	0.238 (inactive)	0.0345 (inactive)	0.0457 (inactive)
NC(=O)[C@@H]1[C@H]2C(=O)O[C@H](c3ccccc3)[C@H](c3ccccc3)N2[C@H](c2ccc(O)cc2)[C@@]12C(=O)Nc1ccc(C#CC3(O)CCCCCC3)cc12	-0.0265	-1.32 (inactive)	0.475 (inactive)	-0.387 (inactive)	0.654 (inactive)	0.591 (inactive)	-0.84 (inactive)	-0.184 (inactive)	-0.49	-0.113	0.734 (inactive)	0.458	0.907	-3.37 (inactive)	-0.0527 (inactive)	0.0812 (inactive)
CCOC(=O)C1=CCC(c2ccccc2)N(S(=O)(=O)CC[Si](C)(C)C)C1 (centres undefined)	1.17	-1.48 (inactive)	0.406 (inactive)	0.49 (inactive)	-0.461 (inactive)	-0.0286 (inactive)	-0.117 (inactive)	1.05 (inactive)	0.681	-0.192	-0.0447 (inactive)	0.113	-0.391	-2.31 (inactive)	-0.262 (inactive)	0.0088 (inactive)

— PubChem BioAssay
